Drawing on PubChem BioAssay (Tox21), this text covers outcome for 40 molecules.

Activity calls are given as the source filed them. Calls follow the shape of the dose curve; as a rule, active = well fitted inhibition curve with a large enough effect in the repeat runs (not every such curve was filed as active); inconclusive = weak or mixed curves; inactive = flat fitted curve, though single readings scatter.

Sequence of Thyrotropin-releasing hormone receptor (Homo sapiens) (P34981 whole entry, looked up): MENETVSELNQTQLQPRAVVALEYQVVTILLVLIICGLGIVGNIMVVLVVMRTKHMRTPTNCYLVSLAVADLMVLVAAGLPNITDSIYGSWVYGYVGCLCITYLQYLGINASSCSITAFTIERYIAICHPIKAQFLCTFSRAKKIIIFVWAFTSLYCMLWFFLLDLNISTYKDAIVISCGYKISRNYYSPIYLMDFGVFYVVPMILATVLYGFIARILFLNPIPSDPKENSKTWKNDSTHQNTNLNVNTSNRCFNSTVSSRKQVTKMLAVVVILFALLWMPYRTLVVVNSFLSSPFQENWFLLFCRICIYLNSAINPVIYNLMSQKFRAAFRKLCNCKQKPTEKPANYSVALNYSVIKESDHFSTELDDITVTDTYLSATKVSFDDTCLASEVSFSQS

The assay deals with Thyrotropin-releasing hormone receptor (Homo sapiens) (UniProt P34981). The experiment in a line: qHTS assay to identify small molecule antagonists of the thyrotropin-releasing hormone receptor (TRHR) signaling pathway (AID 1346877). Conditions: TRHR-HEK293, TRH-induced calcium fluorescence, antagonist mode; series mostly up to 51.3 µM. An excerpt:
National Center for Advancing Translational Sciences [NCATS]
NIH Chemical Genomics Center [NCGC]
U.S. Environmental Protection Agency [EPA]
National Institutes of Environmental Health Sciences [NIEHS]
National Toxicology Program [NTP]
U.S. Food and Drug Administration [FDA]
Thyrotropin-releasing hormone (TRH) receptor (TRHR) is a G-protein-coupled receptor which binds the tripeptide thyrotropin releasing hormone. TRHR is found in the brain and, when bound by TRH, acts (through phospholipase C) to increase intracellular inositol trisphosphate. It plays a crucial role in the anterior pituitary where it controls the synthesis and secretion of thyroid stimulating hormone and prolactin. The TRHR-Hek293 assay is a cell-based assay, and it has the potential to screen G protein-coupled receptors. A compound/drug can either activate (agonist) or suppress (antagonist) GPCRs that can be monitored by levels of intracellular calcium. In this assay, the Tox21 10K compound library was screened to identify potential TRHR antagonists.
Tox21 Assay Protocol Summary:
The TRHR-Hek293 cells were dispensed at 1500cells/4uL/well in 1536-well black-clear bottom plates using a Multidrop dispenser. After the assay plates were incubated at a 37 C/5% CO2 incubator for 18 hours, 4 uL of Dye-Loading Solution was added to each well. The plates were incubated at 37 C for 2 hours. For agonist mode, 23 nL of compounds dissolved in DMSO, positive controls or DMSO only was transferred to the assay plate by a pin tool. The fluorescence intensity in the plates was measured using FDSS 7000EX kinetic plate reader for 3 min at 1 sec intervals. For antagonist mode, 23 nL of compounds dissolved in DMSO, positive controls or DMSO only was transferred to the assay plate by a pin tool. After 5 min incubation at room temperature, 1 uL of TRH was added on the top of the cell/compound mixtures to achieve a final agonist concentration of 1 nM. The fluorescence intensity in the plates was measured using FDSS 7000EX kinetic plate reader for 3 min at 1 sec intervals. Each test compound was measured at 15 concentrations and in triplicates.
In general terms: In qHTS, concentration-response curves come from the screen itself.
Consider `CCN(CC)CCO`, for which the result was inactive.

Take `O=c1n(Cl)c(=O)n(Cl)c(=O)n1Cl`: the result was inactive. For `NCC(O)c1ccc(O)cc1` (stereo not given), the result was inactive. In the case of `COC(=O)NC(=S)Nc1ccccc1NC(=S)NC(=O)OC`, the result was inactive. Consider `Cc1cc(Cl)ccc1O`, for which the outcome was inactive. Then `Cc1ccc([N+](=O)[O-])cc1C`, with “inactive”; and `C1CN2CCN1CC2`, with “inactive”; and `COP(N)(=O)SC` (stereo not given), with “inactive”. With `Cc1ccccc1O`, the outcome was inactive.

Turning to `Nc1ccc(Br)cc1`, the result was inactive.

As to `CCC[CH2][Sn]([Cl])([Cl])[Cl]`, the outcome was inactive. `O=c1[nH]c(=O)[nH]c(=O)[nH]1`: the outcome was inactive.

Take `CC(C)C#N`: the result was inactive. To `CC(C)NC(=O)N1CC(=O)N(c2cc(Cl)cc(Cl)c2)C1=O` belongs “inactive”. `[O-][Cl+2]([O-])O`: the result was inactive.

On to `O=S(=O)(c1ccc(Cl)cc1)c1cc(Cl)c(Cl)cc1Cl`, for which the result was inactive. Regarding `Oc1ccccc1Cl`, the result was inactive.

Turning to `c1ccc2c(c1)oc1ccccc12`, the result was inactive. As to `Nc1ccccc1C(=O)O`, the result was inactive.

With `CC(C)(Cl)Cl`, the result was inactive. Regarding `CN(C)CCO`, the outcome was inactive. Consider `O=NN1CCCCCCC1`, for which the result was inactive. As to `CCCC1COC(Cn2cncn2)(c2ccc(Cl)cc2Cl)O1` (stereo not given), the result was inactive. To `CN(N=O)c1ccccc1` belongs “inactive”; to `c1ccc(OP(Oc2ccccc2)Oc2ccccc2)cc1`, “inactive”; to `CCN(CC)c1ccccc1`, “inactive”.

As to `O=C(NC(=O)c1c(F)cccc1F)Nc1cc(Cl)c(OC(F)(F)C(F)C(F)(F)F)cc1Cl` (stereo not given), the outcome was inactive.

For the molecule `Cn1cc(-c2ccccc2)c(=O)c(-c2cccc(C(F)(F)F)c2)c1`, the outcome was inactive. For the molecule `CCOP(=S)(OCC)Oc1cnc2ccccc2n1`, the result was inactive. Regarding `O=[N+]([O-])c1ccc([As](=O)(O)O)cc1`, the result was inactive. Turning to `CCCN(CCC)N=O`, the result was inactive. To `O=[N+]([O-])c1ccc(Oc2ccc(Cl)cc2Cl)cc1` belongs “inactive”; to `CCOP(OCC)OCC`, “inactive”. Then `CCCCCOC(=O)c1ccccc1C(=O)OCCCCC`, with “inactive”; and `CCc1cccc(C)c1N(C(=O)CCl)C(C)COC` (stereo not given), with “inactive”; and `CN(C)[C@@H]1C(=O)C(C(N)=O)=C(O)[C@@]2(O)C(=O)C3=C(O)c4c(O)cccc4[C@@](C)(O)[C@H]3C[C@@H]12`, with “inactive”. Then `Cc1ccc(N)cc1Cl`, with “inactive”; and `C#CC(C)(C)NC(=O)c1cc(Cl)cc(Cl)c1`, with “inactive”.

Turning to `Nc1c(Cl)c(Cl)nc(C(=O)O)c1Cl`, the outcome was inactive. Consider `c1cc2c3c(cccc3c1)CC2`, for which the outcome was inactive.
